A selection: hits, their analogues and other compounds. The true share with any hit is near 1.8%.
PAD4 FP inh: PAD4 (human) enzyme inhibition; Q9UM07; recombinant PAD4, RCA probe fluorescence polarization; inhibition, % at 6.36 µM; 0.41% of 330,000 active;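 active = percent inhibition above a cutoff equal to the mean of all tested compounds plus 3 SD, cut at about 15% in these data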
Target sequence (Q9UM07 whole entry, looked up): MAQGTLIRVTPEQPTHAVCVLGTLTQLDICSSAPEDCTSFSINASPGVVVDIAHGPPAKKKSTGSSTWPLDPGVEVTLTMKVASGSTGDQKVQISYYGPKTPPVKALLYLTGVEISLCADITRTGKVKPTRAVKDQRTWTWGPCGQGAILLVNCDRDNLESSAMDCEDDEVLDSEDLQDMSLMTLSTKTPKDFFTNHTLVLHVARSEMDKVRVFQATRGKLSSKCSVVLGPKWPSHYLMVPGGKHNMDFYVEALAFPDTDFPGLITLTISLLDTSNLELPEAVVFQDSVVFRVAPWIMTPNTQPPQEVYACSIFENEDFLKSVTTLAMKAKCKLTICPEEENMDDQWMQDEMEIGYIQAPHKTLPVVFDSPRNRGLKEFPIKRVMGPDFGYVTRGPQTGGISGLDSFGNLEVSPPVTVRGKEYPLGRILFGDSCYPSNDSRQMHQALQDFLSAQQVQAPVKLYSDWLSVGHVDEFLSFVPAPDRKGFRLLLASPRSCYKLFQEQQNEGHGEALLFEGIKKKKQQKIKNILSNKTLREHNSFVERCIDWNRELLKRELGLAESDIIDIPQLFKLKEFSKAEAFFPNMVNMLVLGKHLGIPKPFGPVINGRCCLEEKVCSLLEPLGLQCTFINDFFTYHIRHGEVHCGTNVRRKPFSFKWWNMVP
Fam108B counter: counter-screen for RBBP9 inhibitors: inhibitors of mouse Fam108B; 0.33% of 300,000 active; recombinant Fam108B, FP-Rh probe fluorescence polarization; inhibition, % at 9.51 µM; AID 1947;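 active = inhibition above the screen mean inhibition plus 3 SD, computed separately per campaign, cut at about 18% in these data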;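 also: inhibitors lower polarization as less probe binds the enzyme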
GSTO1 counter: GSTO1 inhibition, counter-screen for RBBP9 inhibitors | inhibition, % at 5.96 µM | recombinant GSTO1, activity-based probe fluorescence polarization | AID 1974 | 1.1% of 300,000 active;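 active = inhibition above the campaign mean inhibition plus 3 SD, cut at about 35% in these data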
LYPLA1 inh: LYPLA1 (human) inhibition in PME1 counter-screen. 0.16% of 320,000 active. recombinant LYPLA1, FP-Rh probe fluorescence polarization. inhibition, % at 5.9 µM;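 active = inhibition above the mean of all tested compounds plus 3 SD, set per campaign, cut at about 14% in these data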;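 also: inhibitors block serine hydrolase probe labeling of LYPLA1 so polarization falls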
LYPLA2 counter: blocks human lysophospholipase 2, a PME1 counter-screen; inhibition, % at 5.9 µM; O95372; 0.38% of 320,000 active; recombinant LYPLA2, FP-Rh probe fluorescence polarization; AID 2177;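 active = inhibition above the screen-wide mean plus 3 SD, limit set per campaign, cut at about 26% in these data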
PME-1 inh: blocks human protein phosphatase methylesterase 1; 0.53% of 320,000 active; inhibition, % at 5.9 µM; Q9Y570; recombinant PME-1, FP-Rh probe fluorescence polarization;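 active = inhibition above the campaign mean of all compounds plus 3 SD, cut at about 26% in these data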;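 also: competitive labeling of PME-1 active site by serine hydrolase directed probe; inhibitors block probe labeling so polarization falls and inhibition rises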
GSTO1 confirm: confirmation of human GSTO1 inhibitors | shares compounds with GSTO1 counter | recombinant GSTO1, probe fluorescence polarization | inhibition, % at 5.96 µM | 54% of 2,400 active | AID 2176;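 active = inhibition above the primary screen's cutoff, its mean inhibition plus 3 SD, cut at about 35% in these data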;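 also: loss of polarization as inhibitors block binding of rhodamine sulfonate ester activity probe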
GSTO1 ABPP inh: GSTO1 (human) inhibition by gel ABPP; shares compounds with GSTO1 counter; inhibition, % at 1 µM; AID 463110; recombinant GSTO1, gel ABPP SE-Rh probe fluorescence; 30% of 130 active;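 active = inhibition of the enzyme GSTO1 above about 75%, limit read from the data; inactive = inhibition below that limit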
Large screens that a line does not name were inactive (follow-up assays come after a bar, where shown).

COc1cc(-c2nnc(SCC(=O)c3ccc(C)cc3)o2)cc(OC)c1OC	GSTO1 counter 38 | GSTO1 confirm inactive
O=C(NCc1ccccc1CN1CCCC1)c1ccc(Cl)c(N2CCCC2=O)c1	none (no result: Fam108B counter, GSTO1 counter)
O=C(Nc1cccc(-c2cnc3ccccc3n2)c1)c1ccco1	none
Cc1oc2c(c1C(=O)N1CCC(C)CC1)C(=O)c1ccccc1C2=O	GSTO1 counter 39.5 | GSTO1 confirm inactive
COC(=O)c1cc(NC(=O)/C=C/c2ccccc2)ccc1O	none
O=C(CN(c1ccc([N+](=O)[O-])cc1)S(=O)(=O)c1ccccc1)N1CCCCC1	none
Nc1nnc(Sc2ncccc2[N+](=O)[O-])s1	none
CC(=O)OCC1OC(OC(C)=O)C(NC(=O)Cc2ccccc2)C(OC(C)=O)C1OC(C)=O (stereo unspecified)	none
COc1ccc(N2C3=C(CC4=C2CCCC4=O)C(=O)CCC3)cc1	GSTO1 counter 58 | GSTO1 confirm inactive
Cc1ccc(N=Cc2cccc(O)c2O)c(C)c1	GSTO1 counter 85 | GSTO1 confirm inactive
COC(=O)c1c(NC(=O)C(=O)NCCCN2CCOCC2)sc2c1CCCC2	none
COc1cccc(NC(=O)COC(=O)Cn2c(C)csc2=O)c1	none (no result: Fam108B counter, GSTO1 counter)
Cc1cccc(C(=O)NC2C(=O)NNC2c2ccc(Cl)cc2)c1 (stereo unspecified)	GSTO1 counter 44.5 | GSTO1 confirm inactive
C[C@@H]1O[C@@H](Oc2c(-c3cc(O)c(O)c(O)c3)oc3cc(O)cc(O)c3c2=O)[C@H](O)[C@H](O)[C@H]1O	GSTO1 counter 54 | GSTO1 confirm inactive
COc1ccc(Sc2ccc(/C=C3\C(=O)NN(c4ccccc4)C3=O)o2)cc1	GSTO1 counter 42 | GSTO1 confirm 58
CCCCNC(=O)Cn1c(-c2ccc(OC)cc2)noc1=O	none
O=C(O)/C=C/C(=O)NC1CCCCC1	none
CCCCn1c(NC(C)=O)c(C#N)c2nc3ccccc3nc21	none
COc1cccc(NC(=O)CSc2nnc(-c3ccco3)c(-c3ccco3)n2)c1	GSTO1 counter 50 | GSTO1 confirm inactive
O=C1NN(c2cccc(Br)c2)C(=O)/C1=C/c1cccs1	none
Cc1ccccc1N=Cc1cccc(O)c1O	GSTO1 counter 70 | GSTO1 confirm inactive
CCOc1ccccc1CN1CCN(CCCc2ccccc2)CC1CCO (stereo unspecified)	none
Cc1c(C(=O)NCCN2CCOCC2)oc2ccc(Br)cc12	none
Cc1ccc2c(c1)c1c3n2CCN(C(=O)CCl)C3CCC1 (stereo unspecified)	GSTO1 counter 93 | GSTO1 confirm 93 | GSTO1 ABPP inh 85
O=C1CC(CC(=O)N/N=C/c2ccccc2[N+](=O)[O-])=NN1	GSTO1 counter 52 | GSTO1 confirm inactive
CCCOC(=O)c1sc2nc3c(cc2c1N)C(=O)CCC3	none
COC(=O)CCC(=O)OC1(C)C(=O)C=C2C=C(C3CC3)N(c3cccc(C#N)c3)C=C2C1=O (stereo unspecified)	GSTO1 counter 58 | GSTO1 confirm inactive
CCN(CC)C(=O)[C@H]1C[C@H](CC(=O)NCCC2=CCCCC2)C(=O)N2CCc3c([nH]c4ccc(Cl)cc34)[C@]12C	none (no result: Fam108B counter, GSTO1 counter, LYPLA1 inh, LYPLA2 counter, PME-1 inh)
COCc1cc(C)nc(SCC(=O)c2ccc(O)c(O)c2)c1C#N	GSTO1 counter 48 | GSTO1 confirm inactive
O=C(COC(=O)c1ccc([N+](=O)[O-])s1)Nc1ccc(Cl)cn1	none
O=c1cc(CCl)nc2sc3ccccc3n12	GSTO1 counter 89 | GSTO1 confirm 100 | GSTO1 ABPP inh 87
COC(=O)c1ccc(Sc2ccc(C)cc2)c(N)c1	none
CC(C)(C)N=C1SCC(C)(/C=N/O)S1 (stereo unspecified)	GSTO1 counter 42 | GSTO1 confirm inactive
CCCCOc1ccc(-c2ncc(C(=O)O)c(C)n2)cc1	GSTO1 counter 43.4 | GSTO1 confirm inactive
O=C(c1cc(=O)[nH]c2ccccc12)N1CCN(c2ccccc2)CC1	none
CC(Sc1nnc(C2CC2)n1C1CC1)C(=O)Nc1cccc(S(=O)(=O)N2CCOCC2)c1 (stereo unspecified)	none (no result: Fam108B counter, GSTO1 counter)
NC(=S)N/N=C/c1coc2ccc(O)cc2c1=O	GSTO1 counter 67 | GSTO1 confirm inactive
CCNC(=O)c1ccccc1-c1nc(-c2ccccc2)no1	none
COc1cccc(-c2csc(N3CCN(CC(=O)Nc4ccc5c(c4)OCO5)CC3)n2)c1	none
O=[N+]([O-])c1ccccc1C1Nc2cccc3cccc(c23)N1	GSTO1 counter 49 | GSTO1 confirm inactive
Cc1ccc2c(c1)N(C(=O)CCC(=O)NCc1cccc(F)c1)CCO2	none
O=S(=O)(Nc1ccc(N=Nc2ccccc2)cc1)c1ccccc1	none
COC(=O)CN1C(=O)C2(C(C#N)=C(N)Oc3c2c(C)nn3-c2ccccc2)c2ccccc21 (stereo unspecified)	GSTO1 counter 41.7 | GSTO1 confirm inactive
Clc1ss/c(=N\c2ccccn2)c1Cl	GSTO1 counter 61.4 | GSTO1 confirm 44.6
C[C@@H]1O[C@@H](Oc2c(-c3ccc(O)c(O)c3)oc3cc(O)cc(O)c3c2=O)[C@H](O)[C@H](O)[C@H]1O	none (no result: Fam108B counter, GSTO1 counter, LYPLA1 inh, LYPLA2 counter, PME-1 inh)
CC(C)CCN(C(=S)Nc1cccc(F)c1)C1CCN(C(C)C)CC1	none

Screening results as filed in PubChem.
